Test results taken from the supplement of paper PMC10720658.
± gives the standard deviation of the averaged measurements.

What follows are molecules tested on AEK1 (Tb927.3.2440) (assay: percent reduction in TR-FRET probe signal relative to DMSO control; higher = stronger displacement of ATP-site probe (binding)). Conditions: 1 µM; incubation time 1 h.

SMILES	percent reduction in TR-FRET probe signal [%]
N#CC(C#N)=Cc1ccc(O)c(O)c1	7.98 ± 17
CCN1CCN(C(=O)Cc2ccc(Nc3ncc(F)c(Nc4ccc(C(=O)Nc5ccccc5Cl)cc4)n3)cc2)CC1 [Aurora A Inhibitor I]	24.1 ± 4.8
Cc1ccccc1-n1c(Cn2ncc3c(N)ncnc32)nc2cccc(C)c2c1=O	-5.42 ± 2.9
O=c1[nH]c2ccccc2n1C1CCN(Cc2ccc(-c3nc4cc5nc[nH]c5cc4nc3-c3ccccc3)cc2)CC1	-9.38 ± 1.6
COc1ccc(N(C(=O)Oc2c(C)cccc2C)c2ccnc(Nc3ccc(N4CCN(C)CC4)cc3)n2)c(OC)c1	12.5 ± 3.4
O=c1[nH]c2ccc(Cl)cc2c(N[C@@H]2CN3CCC2CC3)c1-c1nc2ccccc2[nH]1	25.9 ± 11
COc1ccc2c(c1)/C(=C/c1cnc[nH]1)C(=O)N2	-2.34 ± 5.7
Cn1cc(C2=C(c3cn(C4CCN(Cc5ccccn5)CC4)c4ccccc34)C(=O)NC2=O)c2ccccc21	-6.77 ± 7.9
C/C(O)=C(\C#N)C(=O)Nc1cc(Br)ccc1Br	-3.29 ± 1.9
CC(C)(C)c1cc(C=C(C#N)C#N)cc(Br)c1O	17.3 ± 12
CC(C)(C)c1cc(C=C(C#N)C#N)cc(C(C)(C)C)c1O [Tyrphostin 9]	15.1 ± 1.3
